Source: PubChem BioAssay (several laboratories)
CRFBP-R2 block: antagonists of CRF-binding protein/CRF-R2 receptor complex. HEK293 CRF-R2/CRF-BP, CRF-induced calcium fluorescence. inhibition, % at 11.8 µM. actives 0.59% (n = 350,000). AID 588475;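 active = inhibition of the ligand-induced calcium signal above about 50% at the single tested concentration, limit read from the data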
CRFR2-BP ag: agonists of human CRF-binding protein/CRF-R2 receptor complex | HEK293 CRF-R2/CRF-BP, calcium dye fluorescence (FLIPR); percent of saturating CRF peptide response | activation, % at 13.2 µM | AID 588473 | actives 0.46% (n = 350,000);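 active = activation of at least 50%, plus an integration ratio under a set limit after plate pattern correction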;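 also: plate controls were neutral control wells without compound for no effect and CRF at EC100 for full effect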
IDE inh: inhibitors of human insulin-degrading enzyme in cells; P14735; HEK cells, FAbetaB cleavage, fluorescence polarization; inhibition, % at 5.59 µM; actives 0.41% (n = 320,000); AID 434962;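 active = percent inhibition above the average of all tested compounds plus 3 SD, set per screening campaign, cut at about 16% in these data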;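 also: IDE supplied by intact live HEK cells; FP after avidin binding of uncleaved biotin substrate so inhibition keeps polarization high; 0% = DMSO wells and 100% = 60 µM reference IDE inhibitor Ii1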
Target sequence (P14735 whole entry, looked up): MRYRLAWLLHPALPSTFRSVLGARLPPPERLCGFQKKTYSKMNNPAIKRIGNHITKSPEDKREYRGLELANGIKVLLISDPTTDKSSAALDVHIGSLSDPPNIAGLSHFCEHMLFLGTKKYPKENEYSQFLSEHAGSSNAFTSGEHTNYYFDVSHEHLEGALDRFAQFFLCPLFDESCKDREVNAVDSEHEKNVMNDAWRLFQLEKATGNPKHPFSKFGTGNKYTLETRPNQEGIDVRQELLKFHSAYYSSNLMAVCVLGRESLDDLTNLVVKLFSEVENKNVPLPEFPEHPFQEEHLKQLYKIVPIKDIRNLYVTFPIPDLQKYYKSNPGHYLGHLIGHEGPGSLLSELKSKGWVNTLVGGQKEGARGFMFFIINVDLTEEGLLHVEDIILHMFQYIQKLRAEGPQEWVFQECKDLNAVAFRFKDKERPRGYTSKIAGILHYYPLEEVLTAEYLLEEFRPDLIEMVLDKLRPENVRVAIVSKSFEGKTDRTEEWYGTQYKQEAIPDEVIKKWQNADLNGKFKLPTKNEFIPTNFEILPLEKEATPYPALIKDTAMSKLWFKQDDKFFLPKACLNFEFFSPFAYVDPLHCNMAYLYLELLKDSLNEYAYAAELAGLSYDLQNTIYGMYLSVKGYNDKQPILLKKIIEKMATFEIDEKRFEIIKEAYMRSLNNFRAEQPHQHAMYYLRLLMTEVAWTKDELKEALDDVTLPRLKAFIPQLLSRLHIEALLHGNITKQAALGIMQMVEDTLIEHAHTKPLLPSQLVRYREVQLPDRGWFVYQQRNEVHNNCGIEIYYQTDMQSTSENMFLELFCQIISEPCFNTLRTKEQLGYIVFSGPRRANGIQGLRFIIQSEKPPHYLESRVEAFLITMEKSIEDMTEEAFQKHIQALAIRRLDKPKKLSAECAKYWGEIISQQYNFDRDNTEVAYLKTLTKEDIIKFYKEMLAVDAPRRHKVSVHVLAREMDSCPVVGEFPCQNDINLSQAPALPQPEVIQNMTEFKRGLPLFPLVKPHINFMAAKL
IDE cell activ: boosts human insulin-degrading enzyme activity in HEK cells; actives 0.073% (n = 340,000); FAbeta-B cleavage, fluorescence polarization; 0% vehicle, 100% cell-free pure enzyme wells; P14735; activation, % at 5.96 µM;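 active = activation above the mean of all tested compounds plus 3 SD, set per screening campaign, cut at about 17% in these data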
Myeloid diff 2: myeloid differentiation induction; ER-HoxA9 myeloid progenitors, lysozyme-GFP differentiation, flow cytometry; calls only at 10 µM; actives 1% (n = 360,000);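 active = normalized GFP-positive differentiation at or above the plate's own cutoff, the solvent-only control mean plus 3 SD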;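 also: cells exposed to compound for four days before flow analysis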
TPT1 inhibitor: blocks Candida albicans tRNA 2'-phosphotransferase; recombinant caTPT1, FP RNA substrate dephosphorylation; actives 0.81% (n = 300,000); inhibition, % at 5 µM;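 active = inhibition above the mean of all tested compounds plus 3 SD, set per screening campaign, cut at about 24% in these data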;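 also: plate controls were DMSO alone for no effect and ferristatin control at 100 nM for full effect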
Numbers without * were called inactive; i = inactive; / = not tested or not shown; + = active, no number. A selection: hits, their analogues and other compounds. The true share with any hit is near 2.6%.

SMILES	CRFBP-R2 block	CRFR2-BP ag	IDE inh	IDE cell activ	Myeloid diff 2	TPT1 inhibitor
O=C(Nc1cc(Br)ccc1O)c1cc(-c2ccc3c(c2)OCO3)on1	70.0*	-2.3	0.6	2.8	i	4.9
CCOc1ccc(C2C(C(=O)C3CC3)N3C=C(C#N)C=CC3C2(C#N)C#N)cc1 (centres undefined)	/	/	6.5	/	/	49.8*
COc1ccc(S(=O)(=O)Cc2ccccc2)cc1N	16.7	-1.3	-4.8	1.7	+	-4.2
CN(c1ccc(OCC(=O)OCC(=O)NCc2ccco2)cc1)S(=O)(=O)c1ccc2ccccc2c1	1.4	6.1	2.6	0.9	i	-0.2
CC1=NNC(=O)C1CC(=O)N/N=C/C(Br)=C/c1ccccc1 (centres undefined)	1.5	-2.0	-2.3	/	i	-2.1
O=C(CSc1n[nH]c(-c2ccco2)n1)Nc1ccc(Br)cc1	16.1	-0.3	0.4	-10.7	i	-2.9
CC1CC2C3CCC4=CC(=O)C=CC4(C)C3(F)C(O)CC2(C)C1(O)C(=O)CO (centres undefined)	-2.7	1.1	3.7	4.1	i	1.1
Cc1ccc(S(=O)(=O)N2CCCCCC2)cc1[N+](=O)[O-]	58.1*	-1.0	7.8	0.1	i	1.2
CC(=O)Oc1ccc(C(=O)[C@H]2[C@H]3C(=O)N(c4ccc(C)cc4)C(=O)[C@H]3[C@@H]3C=CC=NN32)cc1	7.2	0.7	11.8	1.4	+	8.5
COc1ccc(Oc2cn[nH]c2-c2ccc(O)cc2O)cc1	4.6	-0.8	2.0	3.8	i	-1.7
Cc1cccc(C(=O)NC2CCN(CC(=O)Nc3ccccc3Cl)CC2)c1	2.9	-2.5	0.0	3.7	i	0.0
CC1(C)Cc2c(C#N)c(N)n(-c3ccccc3)c(=S)c2CO1	-2.5	1.6	5.1	/	i	-1.6
CSCCC(NS(=O)(=O)c1ccccc1F)C(=O)NCc1ccncc1 (centres undefined)	7.7	-0.7	1.7	-1.3	i	-1.9
O=C(c1ccc2ccccc2c1)C1CCCN(S(=O)(=O)c2cccnc2)C1 (centres undefined)	-17.0	2.4	-4.3	2.4	i	-6.9
O=C(O)CC(CC(=O)NCC(O)c1ccccc1)c1ccccc1 (centres undefined)	-6.0	1.5	2.9	0.5	i	-1.6
COc1cc(/C=C/C(=O)O)cc(OC)c1O	-10.0	-2.3	2.9	-0.2	+	-2.8
COc1cccc(Nc2nc(C(C)N)cs2)n1 (centres undefined)	/	/	/	/	i	/
COc1cc(/C=C(\NC(=O)c2cc(OC)c(OC)c(OC)c2)C(=O)NC(C(=O)O)c2ccccc2)cc(OC)c1OC (centres undefined)	-0.4	0.3	6.0	0.7	i	-4.7
O=S(=O)(Nc1ccc2c(c1)CCC2)c1cccs1	52.2*	1.4	13.9	1.5	i	14.1
O=C(Cn1ncc2c([nH]c3ccccc32)c1=O)NCC1CCN(Cc2ccccc2F)CC1	70.2*	0.2	2.4	4.3	i	-2.2
O=c1nc(N/N=C/C=C/c2ccccc2)cn[nH]1	98.2*	1.2	-5.3	3.0	i	0.1
COc1cc(=O)[nH]c(SC(C)C(=O)Nc2ccc3ccccc3c2)n1 (centres undefined)	-5.5	2.4	1.9	2.8	i	-3.7
COc1ccc(OCC(=O)Nc2ccc(C(=O)Nc3ccccc3C(=O)O)cc2)cc1	-3.0	2.1	6.1	-0.1	i	-0.2
C=CCOc1c(Br)cc(/C=N/Nc2ccc(C(=O)O)cc2)cc1OCC	16.3	-10.6	-2.7	-2.1	i	-0.9
N#Cc1ccc(NC(=O)COC(=O)CSc2nnc(-c3ccc(Cl)cc3)o2)cc1	51.6*	3.9	-4.9	-4.5	i	0.1
SMILES	CRFBP-R2 block	CRFR2-BP ag	IDE inh	IDE cell activ	Myeloid diff 2	TPT1 inhibitor
COc1cccc(C(=O)NNC(=O)Cc2ccc([N+](=O)[O-])cc2)c1	15.5	-3.0	1.0	6.7	i	-0.7
O=C(O)C(=O)/C(=C\c1ccccc1)c1ccc2ccccc2n1	-7.6	17.9	3.3	-4.2	i	29.6*
CCCNC(=O)C(Cc1ccccc1F)NC(=O)c1ccc(C#N)cc1 (centres undefined)	7.5	-0.8	-2.0	3.6	i	/
COc1ccccc1N1CCN(C2CCCN(C(=O)c3cc(C4CC4)on3)C2)CC1 (centres undefined)	51.5*	-2.5	1.3	6.9	i	-2.5
O=C(NCCc1ccccc1)C(=O)NCCC1CCCCN1S(=O)(=O)c1ccccc1 (centres undefined)	15.2	-1.0	-3.6	-9.0	i	-2.2
COc1ccc(CCNC(=O)c2cc(C3CC3)nc3c2cnn3C(C)C)cc1OC	2.1	-0.4	-3.5	4.0	+	/
Cc1cc(C)c(S(=O)(=O)n2ccc3ccccc32)c(C)c1	58.3*	-0.5	4.0	4.5	i	0.6
O=C1[C@@H]2[C@H](C(=O)N1CC(O)COCc1ccccc1)C1C=C[C@H]2C1 (some centres undefined)	-18.9	0.0	/	3.8	i	/
COc1cccc(NC(=S)N(Cc2cccc(Br)c2)CC2CCC(C(=O)O)CC2)c1 (centres undefined)	7.2	-2.2	5.0	3.6	i	-1.6
CCN1CCN(C(=O)c2ccc(CN(c3ccccc3)S(=O)(=O)c3ccccc3)cc2)CC1	11.9	-3.3	3.6	-6.1	i	-1.1
COCCNC(=O)c1cc(-c2ccc(-c3ccccc3)cc2)nc2ccccc12	1.5	0.2	8.9	6.5	+	-0.3
C/C(=N\NC(=O)Cc1ccccc1)c1ccc(Br)s1	-4.2	0.9	-0.4	2.8	i	-0.8
C=CCOc1ccccc1CN(C(=O)CCl)c1ccc2c(c1)OCO2	13.6	-1.3	-4.8	2.2	+	3.0
CCOCc1cc(CN2CCCC(CNC(=O)c3ccco3)C2)ccc1OC (centres undefined)	76.3*	-1.3	2.4	1.8	i	-1.5
Nc1nc(Nc2ccccc2Cl)cc(=O)[nH]1	99.5*	-0.2	-2.8	-1.8	i	0.4
Cc1nc([N+](=O)[O-])c(Sc2nc3ccccc3n2C)n1Cc1ccccc1	-69.8	-0.8	-2.8	0.8	/	1.6
COc1ccc(N2CCN(C(=O)COC(=O)c3ccco3)CC2)cc1	-2.2	8.7	0.2	7.1	+	0.8
CCn1c(SCC(=O)N/N=C/c2ccc(C)o2)nnc1-c1ccc(C(C)(C)C)cc1	-16.5	2.4	-5.9	0.9	+	-0.6
CCN(c1ccccc1)S(=O)(=O)c1cc(C(=O)Nc2ccc(F)c(F)c2)ccc1F	-15.8	3.0	5.5	0.9	+	-1.1
COc1ccc(OC)c(C(=O)Nc2c(O)ccc3ccccc23)c1	-9.1	-1.2	-0.4	8.4	i	0.2
COc1ccc(Cc2nnc(SCC(=O)Nc3cc(Cl)ccc3C)[nH]c2=O)cc1	21.1	0.4	-5.3	4.0	i	0.5
